Laboratory results taken from ChEMBL document CHEMBL3988442, “University of Dundee, Small-Polar-MMV Screening Library” (2021).
The whole screen tested about 69,000 compounds, of which about 1,000 (1.4%) showed an effect of 50% or more. The full list was thinned out, with strong results kept by preference.

Test system: Leishmania donovani
Assay: Leishmania intramacrophage assay
Type: functional, organism-based
Design: scale not given: in the data most compounds retested in dose-response had high values

Cn1cc(C2CN(C(=O)Cc3coc(-c4ccccc4)n3)CCO2)cn1 (stereo not given)
Percent Effect (30.3 µM, […]): 1.481%

COc1ccccc1CCN(C)C(=O)NC(C)c1nncn1C (stereo not given)
Percent Effect (30 µM, 30.03 µM): 13.36%

COc1cc(CN2CCC(COCc3ccccc3)CC2)cc(OC)c1
Percent Effect (30.3 µM, […]): 11.79%

CCc1ccc(Cn2nccc2NC(=O)C2CCS(=O)(=O)C2)cc1 (stereo not given)
Percent Effect (30.3 µM, […]): 28.09%

COc1ccc(-c2nnc([C@H]3CCN(C4CCC4)C3)o2)cc1
Percent Effect (30.3 µM, […]): 5.132%

O=C(c1ccc(Cn2ccccc2=O)o1)N1CCSCC1
Percent Effect (30 µM): 34.1%

Cc1nc2c(c(NC3CCN(Cc4ccccc4)CC3)n1)CCNCC2
Percent Effect (30.3 µM, […]): 8.424%

c1ccc(-c2nc3c(c(NCCn4cccc4)n2)CCNCC3)nc1
Percent Effect (30.3 µM, […]): 4.707%

Cc1nc2c(c(NCC3Cc4ccccc4CN3C)n1)CCNCC2 (stereo not given)
Percent Effect (30.3 µM, […]): 11.22%

Cc1nc2c(c(NCc3cc4ccccc4s3)n1)CCNCC2
Percent Effect (30.3 µM, […]): 99.76%

Cc1nc2c(c(NCC(c3ccccc3C)N(C)C)n1)CCNC2 (stereo not given)
Percent Effect (30.3 µM, […]): 37.15%

Cc1nc2c(c(NCc3nc4ccccc4s3)n1)CCNCC2
Percent Effect (30.3 µM, […]): 11.81%

Cc1nc2c(c(NCC(O)c3ccccc3Cl)n1)CCNCC2 (stereo not given)
Percent Effect (30.3 µM, […]): 52.68%

Cc1nc2c(c(NCc3ccc(-c4ccccn4)s3)n1)CCNCC2
Percent Effect (30.3 µM, […]): 74.83%

c1ccc(-c2nc3c(c(NCCn4ccnn4)n2)CCNCC3)nc1
Percent Effect (30.3 µM, […]): 12.83%

COC[C@@]12CCC[C@@H]1CN(C(=O)CN(C)C)C2.O=C(O)C(F)(F)F
Percent Effect (30.3 µM, […]): 2.882%

CCc1cnc(CCNC(C)CC(=O)Nc2cccc(C)c2C)s1 (stereo not given)
Percent Effect (30.3 µM, […]): 0.8494%

COCC1CN(Cc2cccc(C#N)c2)Cc2nccn2C1 (stereo not given)
Percent Effect (30.3 µM, […]): 20.19%

CNC[C@H]1CC[C@H](c2cc(CN(C)S(=O)(=O)N(C)C)n(C)n2)CC1.Cl
Percent Effect (30.3 µM, […]): 29.88%

COCC1CC2(CCN(C(=O)c3ccc(C)nc3)CC2)CO1.O=C(O)C(F)(F)F (stereo not given)
Percent Effect (30.3 µM, […]): 25.55%

CN(C)[C@@H]1CCN(C(=O)NC2CCCC2)[C@H]1Cc1cnn(C)c1.O=C(O)C(F)(F)F
Percent Effect (30 µM, 30.03 µM): 11.61%

Cc1cc(N2CCC(c3nccn3Cc3cscn3)CC2)ccn1
Percent Effect (30.3 µM, […]): -14.56%

COCC(C)NCc1nc(-c2ccc(C)cc2)c(-c2ccccn2)[nH]1 (stereo not given)
Percent Effect (30.3 µM, […]): 71.58%

CN(C)S(=O)(=O)NCc1nc(-c2cccc(F)c2)c(-c2ccccn2)[nH]1
Percent Effect (30.3 µM, […]): 3.232%

Cc1ccc(-c2nc(CNC(C)CCO)[nH]c2-c2ccccn2)cc1 (stereo not given)
Percent Effect (30.3 µM, […]): 67.9%

Cc1cnn(CC(C)NCc2nc(-c3ccccn3)no2)c1 (stereo not given)
Percent Effect (30.3 µM, […]): 2.286%

Cc1ccc(-c2nc(CNS(=O)(=O)N(C)C)[nH]c2-c2ccccn2)cc1
Percent Effect (30.3 µM, […]): 30.48%

COCc1ccc(C(=O)N2CCOCC2c2ccc(C)o2)cc1 (stereo not given)
Percent Effect (30.3 µM, […]): 18.1%

O=C(O)C(F)(F)F.c1ccc(C[C@H]2CN(C3CCOCC3)CC[C@H]2OCC2CC2)cc1
Percent Effect (30.3 µM, […]): 14.89%

O=C(COc1coc(CN2CCCCCC2)cc1=O)c1ccccc1
Percent Effect (30 µM, 30.03 µM): 12.38%

Cc1cc(C)c2c(NCC3(O)CCCCC3)ncnc2n1
Percent Effect (30.3 µM, […]): -4.66%

CC(c1c(F)cccc1F)N1CCN(Cc2nccn2C)CC1 (stereo not given)
Percent Effect (30.3 µM, […]): 28.44%

O=C(N1CCCC1)N1CCc2ncnc(C3CCOC3)c2CC1 (stereo not given)
Percent Effect (30 µM, 30.03 µM): -0.6847%

CN(Cc1cc2cc(F)ccc2[nH]1)C(=O)C1CC(=O)N(C(C)(C)C)C1 (stereo not given)
Percent Effect (30.3 µM, […]): 55.15%

CCN1CC(C(=O)N(C)Cc2cc3cc(F)ccc3[nH]2)CC1=O (stereo not given)
Percent Effect (30.3 µM, […]): 16.63%

CN(Cc1cc2cc(F)ccc2[nH]1)C(=O)C1CC(=O)N(C2CC2)C1 (stereo not given)
Percent Effect (30.3 µM, […]): 14.52%

COC(=O)c1ccc(F)c(Cn2nc(C)cc2C)c1
Percent Effect (30.3 µM, […]): 38.02%

O=S(=O)(NC(CO)Cc1c[nH]c2ccccc12)c1cncc(F)c1 (stereo not given)
Percent Effect (30.3 µM, […]): 19.78%

Cc1ccc(C(=O)N2CCc3c(COCC4CC4)cncc3C2)o1
Percent Effect (30.3 µM, […]): -21.23%

COCc1nc(CNc2cccc(-c3nc(C)c(C)o3)c2)cs1
Percent Effect (30.3 µM, […]): 3.012%

COCc1nc(CNc2cccc(-c3ncon3)c2)cs1
Percent Effect (30.3 µM, […]): 70.63%

COCc1nc(CNc2cccc(-c3csc(C)n3)c2)cs1
Percent Effect (30.3 µM, […]): -17.78%

N#Cc1nccnc1NC1CCN(c2ccccc2Br)C1 (stereo not given)
Percent Effect (30.3 µM, […]): -7.134%

Cc1ccc(CNCC2CCN(CCO)CC2)cc1
Percent Effect (30.3 µM, […]): -12.85%

OCCN1CCC(CNCc2ccc(Br)cc2)CC1
Percent Effect (30.3 µM, […]): 77.88%

CS(=O)(=O)c1ccc(CNCC2CCN(CCO)CC2)cc1
Percent Effect (30 µM, 30.03 µM): 7.016%

Cc1ncccc1CNCC1CCN(CCO)CC1
Percent Effect (30 µM): 29.11%

N#Cc1ccc(CNCC2CCN(CCO)CC2)cc1
Percent Effect (30 µM, 30.03 µM): 18.87%

NC(=O)c1ccc(CNCC2CCN(CCO)CC2)cc1
Percent Effect (30.3 µM, […]): -0.3402%

OCCN1CCC(CNCc2ccc(N3CCCCC3)cc2)CC1
Percent Effect (30.3 µM, […]): 79.78%

CCc1ccc(CNCC2CCN(CCO)CC2)cc1
Percent Effect (30.3 µM, […]): 73.93%

OCCN1CCC(CNCc2cn(-c3ccccc3)nn2)CC1
Percent Effect (30.3 µM, […]): -6.29%

Cn1cc(CC2CC(=O)N(Cc3ccccc3OC(F)F)C2=O)cn1 (stereo not given)
Percent Effect (30.3 µM, […]): 7.915%

Cl.NC1CCN(C(=O)c2c(F)cccc2Br)CC1
Percent Effect (30.3 µM, […]): 2.162%

COc1ccc([C@@H]2CN(c3cnccn3)C[C@H]2N(C)C)cc1
Percent Effect (30.3 µM, […]): -8.819%

CC(C)Cn1cc(NC(=O)NC(C)(C)c2nccs2)cn1
Percent Effect (30.3 µM, […]): -3.295%

CCN(CC1CN(Cc2nccn2CC)CCO1)c1cccnn1 (stereo not given)
Percent Effect (30.3 µM, […]): 7.569%

CCS(=O)(=O)N1CCC(NC(=O)c2cc(C(C)C)ccc2O)CC1
Percent Effect (30 µM): 11.27%

CC(=O)N1CCC1c1cc(N2CCNC(=O)C2)nc(C)n1 (stereo not given)
Percent Effect (30.3 µM, […]): 23.92%

Cc1cnc(CN2CCCC(c3cc(C(N)=O)[nH]n3)C2)o1 (stereo not given)
Percent Effect (30 µM, 30.03 µM): 5%

c1ccc(-c2nnc(CN3CCOC(Cn4cccn4)C3)o2)cc1 (stereo not given)
Percent Effect (30 µM): 14.93%

Cc1ccc(CN2Cc3c(cnn3C)C(COCC3CC3)C2)s1 (stereo not given)
Percent Effect (30.3 µM, […]): 92.44%

Cc1ccc(CN2Cc3nnn(C)c3C(COCC3CC3)C2)s1.O=C(O)C(F)(F)F (stereo not given)
Percent Effect (30.3 µM, […]): 19.91%

Cn1ncc2c1CN(Cc1cccnc1)CC2COCC1CC1.O=C(O)C(F)(F)F.O=C(O)C(F)(F)F.O=C(O)C(F)(F)F (stereo not given)
Percent Effect (30 µM, 30.03 µM): 26.28%

Cn1cc(CN2Cc3c(cnn3C)C(COCC3CC3)C2)cn1.O=C(O)C(F)(F)F.O=C(O)C(F)(F)F (stereo not given)
Percent Effect (30.3 µM, […]): -2.121%

Cn1ncc2c1CN(Cc1ccc(F)cc1)CC2COCC1CC1.O=C(O)C(F)(F)F.O=C(O)C(F)(F)F (stereo not given)
Percent Effect (30.3 µM, […]): 51.09%

Cn1ncc2c1CN(Cc1ccccc1F)CC2COCC1CC1.O=C(O)C(F)(F)F.O=C(O)C(F)(F)F (stereo not given)
Percent Effect (30.3 µM, […]): 24.46%

CNC(=O)[C@H]1C[C@@H]2CN(S(=O)(=O)c3ccc(C)cc3)C[C@@H]2N1C.O=C(O)C(F)(F)F
Percent Effect (30.3 µM, […]): 7.67%

CC(=O)Nc1nc(-c2ccc(F)cc2)c[nH]1
Percent Effect (30.3 µM, […]): -6.024%

NCCC(=O)N1CCC2(CC1)CN(C(=O)Cc1ccc(Cl)cc1)CCO2
Percent Effect (30.3 µM, […]): -0.5643%

CN1CC(=O)N(c2ccsc2)CC12CCN(S(C)(=O)=O)C2.O=C(O)C(F)(F)F (stereo not given)
Percent Effect (30 µM, 30.03 µM): 2.434%

COCCN1C[C@@H]2[C@@H](OC)CCN(Cc3ccco3)[C@@H]2C1.O=C(O)C(F)(F)F.O=C(O)C(F)(F)F
Percent Effect (30.3 µM, […]): 5.523%

COCCN1C[C@@H]2[C@@H](OC)CCN(Cc3ccc(C)o3)[C@@H]2C1.O=C(O)C(F)(F)F.O=C(O)C(F)(F)F
Percent Effect (30.3 µM, […]): 53%

COCCN1C[C@H]2[C@@H](C1)N(Cc1ccc(C)o1)CC[C@H]2OC
Percent Effect (30 µM, 30.03 µM): 22.66%

CC(c1ccccn1)N(C)Cc1ccc(CCC(C)(C)O)cc1 (stereo not given)
Percent Effect (30.3 µM, […]): 34.83%

CCC(CO)N(C/C(C)=C/c1ccco1)Cc1ccccn1 (stereo not given)
Percent Effect (30.3 µM, […]): 3.364%

C/C(=C\c1ccco1)CN(C)C(C)c1ccccn1 (stereo not given)
Percent Effect (30.3 µM, […]): 72.9%

O=C(c1cscn1)N1CCCCC1c1nc2cc(F)ccc2[nH]1 (stereo not given)
Percent Effect (30.3 µM, […]): 28.33%

CCS(=O)(=O)NCCCNCc1c(C)nn(C)c1N(C)C
Percent Effect (30 µM): -21.2%

O=C(O)C(F)(F)F.O=C1CC(c2ccccc2)C2(CCN(CC3CC3)CC2)N1 (stereo not given)
Percent Effect (30 µM, 30.03 µM): 17.34%

CCc1nc(C2CCCN2C(=O)Cc2cccs2)no1 (stereo not given)
Percent Effect (30 µM): 2.577%

Cc1cc(S(=O)(=O)NCC(C)(C)N)c(F)cc1F.Cl
Percent Effect (30.3 µM, […]): 25.52%

CCOc1nc2cnccc2n(CC(=O)NCc2ccco2)c1=O
Percent Effect (30.3 µM, […]): -11.31%

CCc1nc(NCCCn2cccn2)c2c(n1)c(C)nn2CC
Percent Effect (30.3 µM, […]): -48.93%

CCn1nc(C)c2nc(C)nc(NCCCn3cccn3)c21
Percent Effect (30.3 µM, […]): -10.11%

CCCc1nc(NCCc2ccccc2)c2c(n1)c(C)nn2CC
Percent Effect (30.3 µM, […]): 98.89%

CCCc1nc(NCCCOCC)c2c(n1)c(C)nn2CC
Percent Effect (30.3 µM, […]): 51.09%

CCCc1nc(NCCCOC)c2c(n1)c(C)nn2CC
Percent Effect (30.3 µM, […]): -43.63%

CCCc1nc(NCCCO)c2c(n1)c(C)nn2CC
Percent Effect (30 µM, 30.03 µM): 3.921%

CCn1nc(C)c2nc(C)nc(NCCc3ccccc3)c21
Percent Effect (30.3 µM, […]): 36.57%

CCCc1nc(NCCCn2cccn2)c2c(n1)c(C)nn2CC
Percent Effect (30.3 µM, […]): 56.39%

CCCc1nc(NCCOC)c2c(n1)c(C)nn2CC
Percent Effect (30.3 µM, […]): 9.64%

CCCNC(=O)CSCc1ccc(S(=O)(=O)N(C)C)o1
Percent Effect (30.3 µM, […]): 6.939%

Nc1nc2c(c(NCC(c3cccnc3)N3CCOCC3)n1)CCNC2 (stereo not given)
Percent Effect (30.3 µM, […]): 45.62%

CCC(Nc1nnnn1-c1ccccc1)C(=O)NCc1cccs1 (stereo not given)
Percent Effect (30.3 µM, […]): 14.73%

Cc1cnc(C(=O)N2Cc3ncn(C)c3C(COCC(C)C)C2)cn1.O=C(O)C(F)(F)F (stereo not given)
Percent Effect (30.3 µM, […]): 30.84%

CN(CCc1noc(C2CC2)n1)C(=O)C1(N2CCCC2)CCCC1
Percent Effect (30.3 µM, […]): 28.86%

Cc1cc(NC(=O)NCCc2cccs2)n(C)n1
Percent Effect (30 µM, 30.03 µM): -9.195%

O=C(CN1CCCS1(=O)=O)NCCOc1ccc2c(c1)CCC2
Percent Effect (30 µM, 30.03 µM): 22.18%

CCc1nc(C2CCCN2c2ncc(C(N)=O)cc2Cl)no1 (stereo not given)
Percent Effect (30.3 µM, […]): -6.943%
